Assay results reported in ChEMBL document CHEMBL4888484, “Replenishing the malaria drug discovery pipeline: Screening and hit evaluation of the MMV Hit Generation Library 1 (HGL1) against asexual blood stage Plasmodium falciparum ,using a nano luciferase reporter read-out” (2022).
Hit rate of the full screen: of about 4,800 compounds, about 420 (8.8%) showed an effect of 50% or more. Shown is part of a subset that was picked to be rich in strong results. Where a SMILES comes first, the peptide text is derived from it. The star is where a group is joined. NHPhenethyl = c1ccc(CCN*)cc1

tested on: Plasmodium falciparum; test: Confirmatory screen in NF54 nanoGlo assay, in single point, at 2uM, 72h; format: functional, Erythrocyte; settings: timepoint 72 hour

SMILES	% Inhibition
COc1nc(-c2cccc(C(=O)NCC3CCOCC3)c2)ncc1F	66%
COc1ccc2c(c1)[n+](CC(=O)c1ccc(-c3ccc(Br)cc3)cc1)c(CO)n2C	46%
Cc1cc(N2C[C@H]3CC[C@@H](C2)[C@H]3N(C)C)nc(Nc2cccc(O)c2)n1	44%
N#CC1(C#N)C(c2ccc(Cl)cc2)C1(C#N)C#N	11%
CN1CCC[C@H](C(=O)Nc2nc(C3CC3)cs2)C1	-12%
O=C(NCc1cccc(C(F)(F)F)c1)c1csc(C(=O)NC2CCCC2)n1	-14%
CCN(C(=O)CN1C(=O)C(c2ccccc2)=NC12CCC(C)CC2)c1ccccc1 (configuration not stated)	-9%
COc1ccc(C)cc1-n1ccc(C(=O)N2CCCc3c(C(N)=O)cccc32)n1	-11%
O=C(Nc1ccccc1-c1nnc[nH]1)c1ccc(F)c(Cl)c1	-3%
Cc1cccc(-n2c(-c3sc(Nc4ccccc4)nc3-c3ccccc3)nc3ccccc3c2=O)c1	6%
COc1ccc2ncc(=O)n(CCOc3ccccc3)c2c1	4%
CNC(=O)CNC(=O)c1cccc(Cl)c1	-1%
CC1CCN(C[C@H]2CCCCCN2C(=O)NCCc2ccccc2)CC1	34%
CC[C@@H](c1ccncc1)N(C)Cc1cc(-c2ccc(Cl)cc2)no1	-6%
Cc1ccc2c(c1)c1c(n2S(=O)(=O)c2ccc(C(C)(C)C)cc2)CCCN(C)C1	76%
CCN1CCC(NC(=O)CCc2c[nH]c3ccccc23)CC1	4%
Nc1cc2c(cc1C1=Nc3ccccc3C(c3ccccc3)(c3ccccc3)N1)OCO2	10%
CCCC[C@H](Oc1ccc(C(C)(C)CC)cc1C(C)(C)CC)C(=O)Nc1ccc(NC(=O)C(F)(F)C(F)(F)C(F)(F)F)c(O)c1	30%
Cc1noc(C(C)(C)NC(=O)Nc2c[nH]nc2-c2nccs2)n1	-7%
Cc1cc(S(=O)(=O)NC(=O)c2ccnc(C3CCCC3)n2)c(C)s1	-2%
Cc1nn(C)c(NC(=O)Nc2cccc(Cl)c2)c1C1=CCCCC1	-5%

SMILES	% Inhibition
Fc1cnc(OC2Cc3ccccc3C2)nc1	57%
CC(NCC(O)Cn1c(-c2ccccc2)c(-c2ccccc2)c2ccc3ccccc3c21)c1ccccc1 (configuration not stated)	88%
COc1ccc(-c2nn(-c3ccccc3)c(O)c2C(c2ccc(C(=O)O)cc2)c2c(-c3ccc(OC)cc3)nn(-c3ccccc3)c2O)cc1	2%
COc1ccc(C(=O)C[n+]2nc(CNc3ccc(Br)cc3)n3c2CCCCC3)cc1	84%
CCOC(=O)c1ncn(C2CCN(C(=O)c3cccc(Cn4ccnc4)c3)CC2)c1N	-3%
C[C@](O)(CNC(=O)Cn1nc2ccccn2c1=O)c1cccs1	-1%
C#CCN(C(=O)c1ccncc1CC)c1nccs1	-10%
Cc1nn(C(C)(C)C)c2nc(C3CC3)cc(C(=O)N(C)c3ccccc3)c12	81%
CC(C)(C)CC(=O)NC[C@H]1OC[C@@H](NC2CCCC2)[C@@H]1O	3%
Cc1nn(C)cc1NC(=O)N[C@H]1CCCC[C@@H]1O	-9%
Cn1c(-c2ccccc2)cn2cc(-c3ccc(F)cc3)nc12	1%
Cc1cc(C)n(S(=O)(=O)c2ccc3c(c2)OCCO3)n1	-3%
CCOc1cc(-c2cc(-c3ccccc3O)nc3ccc4ccccc4c23)cc(Br)c1O	91%
CN(C(=O)c1ccc(OCC(F)(F)F)nc1)C1(C#N)CCC1	2%
COc1cccc(CNCCCN2CCOCC2)c1OCc1ccc(Cl)cc1Cl	-1%
CCOc1ccccc1NC(=O)Cc1c(C)nc2nc(-c3cccnc3)nn2c1C	0%
C[C@H]1CCN(c2nc(-c3ccccn3)nc3c2CCC3)C1	91%
COc1ccc(-c2cc(C(=O)N[C@H]3CCN(c4ccc(=O)[nH]n4)C3)c(C)n2C)cc1	69%
O=c1cc2c(nn1Cc1ccccc1Cl)-c1ccccc1CC2	-8%
COc1cccc(CNCc2ccc3c(c2)OCO3)c1OCc1ccc(Cl)cc1Cl	-3%
CC(N)C(=O)NC(C)C(=O)NCCc1ccccc1 (stereo not drawn) (H-Ala-Ala-NHPhenethyl; configuration not given here)	-5%

SMILES	% Inhibition
COc1ccc(CNCc2ccc(C)cc2)cc1Cn1ccnc1	42%
CN1CCN(C(=O)CNC(=O)c2cccc(Cl)c2)CC1	-2%
CCn1cc(C)c(C(=O)O)c1CC(=O)NCc1ccc(F)cc1	-12%
Cc1c(C(=O)NC2CC2)cc(-c2ccccc2)n1C	-3%
Cc1onc(C(=O)N2CCC3(CC2)CC[C@]3(C)O)c1Cn1cccn1	-6%
COc1cccc(-c2cc(C(=O)Nc3ccc(F)c(Cl)c3)c3c(C)nn(C)c3n2)c1	-4%
CCNC(=O)c1nc(-c2ccncc2)cs1	-21%
O=C(O)CC1(NC(=O)c2cc(Oc3ccccc3)ccn2)CCC1	-7%
COC(=O)c1c(NC(=O)[C@H]2CCCN(S(=O)(=O)c3cnn(C)c3C)C2)cnn1C	4%
O=C(CN1CCCCCC1)Nc1ccc(OCc2ccccc2)cc1	0%
COc1ccc(-c2nn3c(Cc4ccccn4)nnc3s2)cc1OC	4%
Nc1nc(C2CC(N)C2)cc(N2CCC(Oc3ccccc3Cl)CC2)n1 (configuration not stated)	51%
COc1ccc(CC(=O)NCCn2c(C(F)(F)F)nc3ccccc32)cc1	42%
Cc1ccc(NC(=O)c2cc[nH]n2)c(C)c1	-18%
COCCc1cc(NC(=O)Nc2sc(-c3ccccc3)nc2C)n(C)n1	14%
COc1ccccc1-n1cnc2cc(C(=O)N3CCCC3)ccc2c1=O	-4%
COC(=O)c1c(NC(C)=O)c2cc(NC3CCOCC3)cnc2n1CCc1ccc(OC)cc1	70%
COc1ccc(OC)c(NC(=O)CN2CCc3[nH]c4ccc(F)cc4c(=O)c3C2)c1	72%
CC1CCC(NC(=O)C(c2ccccc2)c2ccccc2)CC1 (configuration not stated)	10%
CN(C)C(=O)NCCc1ncc(C(F)(F)F)cc1Cl	-5%
